Records with an inconclusive call do not appear. Active and inactive are the calls of the source. The calls were made as follows: active = hit-call score of the fitted dose curve at least 0.9, where 1 is the maximum; inconclusive = response in the unintended direction; inactive = score below 0.9.
What follows are compounds tested against rat Vasoactive Intestinal Peptide Receptor (VIP), Non-selective Binding, Vipr1 (gene 24875) (UniProt P30083) (assay: NVS_GPCR_rVIP_NonSelective: NovaScreen (NVS) G Protein-Coupled Receptor Assay for rat Vasoactive Intestinal Peptide Receptor (VIP), Non-selective Binding).
Sequence of rat Vasoactive Intestinal Peptide Receptor (VIP), Non-selective Binding, Vipr1 (gene 24875) (P30083 whole entry, looked up): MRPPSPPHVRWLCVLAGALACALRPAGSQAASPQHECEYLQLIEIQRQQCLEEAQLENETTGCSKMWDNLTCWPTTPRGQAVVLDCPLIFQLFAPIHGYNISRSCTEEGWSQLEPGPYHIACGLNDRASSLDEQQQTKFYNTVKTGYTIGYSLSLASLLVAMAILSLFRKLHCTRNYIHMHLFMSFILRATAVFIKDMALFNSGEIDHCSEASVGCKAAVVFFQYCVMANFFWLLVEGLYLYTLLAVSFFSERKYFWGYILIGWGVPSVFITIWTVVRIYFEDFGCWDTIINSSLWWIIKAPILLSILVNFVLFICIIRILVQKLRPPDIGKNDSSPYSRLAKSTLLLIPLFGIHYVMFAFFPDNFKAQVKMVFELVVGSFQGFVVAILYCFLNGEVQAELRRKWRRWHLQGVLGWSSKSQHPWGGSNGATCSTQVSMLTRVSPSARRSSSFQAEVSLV
Method: NVS_GPCR_rVIP_NonSelective is a biochemical, single-readout assay that uses extracted gene-proteins from Rat forebrain membranes in a tissue-based cell-free assay. Measurements were taken 1 hour after chemical dosing in a 96-well plate.NVS_GPCR_rVIP_NonSelective is one of one assay component(s) measured or calculated from the NVS_GPCR_rVIP_NonSelective assay. It is designed to make measurements of radioligand binding, a form of binding reporter, as detected with scintillation counting signals by Filter-based radiodetection technology.Data from the assay component NVS_GPCR_rVIP_NonSelective was analyzed into 1 assay endpoint. This assay endpoint, NVS_GPCR_rVIP_NonSelective, was analyzed in the positive analysis fitting direction relative to DMSO as the negative control and baseline of activity. Using a type of binding reporter, loss-of-signal activity can be used to understand changes in the binding as they relate to the gene Vipr1. Furthermore, this assay endpoint can be referred to as a primary readout, because the performed assay has only produced 1 assay endpoint. To generalize the intended target to other relatable targets, this assay endpoint is annotated to the gpcr intended target family, where the subfamily is secretin receptor.
Binding assays used specific radioligands (tritiated, iodinated) with non-radioactive competitive displacement ligands in agonist or antagonist protocols (as indicated) and various reference compounds and inhibitors to titrate specific binding to receptors and transporters. Most enzyme assays (CYPs, kinases, phosphatases, proteases, HDACs) used recombinant protein and specific substrates (fluorescence mostly, some colorimetric and radioactive) and inhibitors, followed by a biochemical separation of substrate and product. All assays for the biochemical HTS were initially run in duplicate at a single concentration (10 uM for CYP450 assays and 25 uM for all others). Assay-chemical combinations meeting a pre-defined threshold (e.g., 30% inhibition and other criteria defined below) were then run in singleton concentration-response format with maximum concentration of 20 uM for CYPs and 50 uM for all others. Each assay was run with positive and negative controls, and concurrent controls on every plate. The follow-up (secondary) screen tested active chemical-pairs in concentration series, as well as a few additional assays not tested in the primary screen, some selected negative inactives, and several cases re-run in the concentration series for confirmatory purposes.

Row | Compound | outcome | AC50
1 | Cc1ccc(-c2c(Cl)nc(C#N)n2S(=O)(=O)N(C)C)cc1 | inactive | 
2 | C=C(C)C(=O)[O][Sn]([CH2]CCC)([CH2]CCC)[CH2]CCC |  | 14.9 µM (active)
3 | COP(=S)(OC)Oc1nc(Cl)c(Cl)cc1Cl | inactive | 
4 | CCOP(=O)(OCC)Oc1nc(Cl)c(Cl)cc1Cl | inactive | 
5 | CC(=O)[O][Hg][c]1ccccc1 | inactive | 
6 | CC[C@H](C)[C@H]1O[C@]2(C=C[C@@H]1C)C[C@@H]1C[C@@H](C/C=C(\C)[C@@H](O[C@H]3C[C@H](OC)[C@@H](O[C@H]4C[C@H](OC)[C@@H](NC)[C@H](C)O4)[C@H](C)O3)[C@@H](C)/C=C/C=C3\CO[C@@H]4[C@H](O)C(C)=C[C@@H](C(=O)O1)[C@]34O)O2 | inactive | 
7 | Nc1c(Cl)c(F)nc(OCC(=O)O)c1Cl | inactive | 
8 | CCC[CH2][Sn]([Cl])([CH2]CCC)[CH2]CCC |  | 7.97 µM (active)
9 | CC(C)N1C(=O)N(c2ccccc2)CSC1=NC(C)(C)C | inactive | 
10 | Oc1ccccc1-c1ccccc1 | inactive | 

— PubChem BioAssay AID2283312 (EPA ToxCast)
